Screens (PubChem BioAssay)
PLK1 PBD inh = Plk1 polo box domain binding inhibitors, primary screen, biochemical, fluorescence polarization. Serine/threonine-protein kinase PLK1 (Homo sapiens), P53350. Plk1 PBD phosphopeptide binding. inhibition, %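 (tested at about 20 µM)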. 97,000 compounds, 0.13% hits; in the data active means inhibition above about 34%, passing the limit was not always enough
CYP2C19 inh = blockers of cytochrome P450 2C19 activity – biochemical, luminescence, ADME assay, primary screen. 96,000 compounds, 21% hits. inhibition, % at 5 µM. P33261. CYP2C19 Supersomes, luciferin-H EGE luminescence, 30 min;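 active means CYP2C19 inhibition above a set limit at 5 µM in the primary screen, cut at about 50% in these data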;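 further: plate controls were negative control wells for no effect and 2.5 mM tranylcypromine positive control for full effect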
Target sequence (P33261 whole entry, looked up): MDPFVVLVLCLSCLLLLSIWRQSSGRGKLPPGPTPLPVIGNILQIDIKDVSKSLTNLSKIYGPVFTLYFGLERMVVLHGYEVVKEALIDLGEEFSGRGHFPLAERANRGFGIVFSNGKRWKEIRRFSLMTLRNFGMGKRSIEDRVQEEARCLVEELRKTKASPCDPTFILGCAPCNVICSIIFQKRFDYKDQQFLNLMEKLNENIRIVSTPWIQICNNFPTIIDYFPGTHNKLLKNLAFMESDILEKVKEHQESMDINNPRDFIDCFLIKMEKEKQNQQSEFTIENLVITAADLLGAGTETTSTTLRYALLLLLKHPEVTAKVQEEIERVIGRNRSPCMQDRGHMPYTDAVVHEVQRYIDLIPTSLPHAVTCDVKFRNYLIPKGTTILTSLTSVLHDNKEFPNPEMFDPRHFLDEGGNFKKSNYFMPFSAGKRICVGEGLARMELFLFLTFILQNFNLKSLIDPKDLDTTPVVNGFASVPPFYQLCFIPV
CYP2C9 inhib = blockers of cytochrome P450 2C9 activity – biochemical, luminescence, ADME assay, primary screen; P11712; CYP2C9 Supersomes, luciferin-H conversion; inhibition, % at 5 µM; 96,000 compounds, 20% hits; AID 777, 2007;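 active means blocking of liver enzyme CYP2C9 beyond about 50% at 5 µM, limit read from the data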
CYP2C9 activ = human CYP2C9 activators, primary screen, biochemical, luminescence; recombinant CYP2C9, luciferin-H conversion; stronger effect = higher value; factor 1 = untreated enzyme, 0 = blocked; 96,000 compounds, 1.4% hits; activation factor at 5 µM; Cytochrome P450 2C9 (Homo sapiens), P11712;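 active means activation factor of 2 or more for CYP2C9 at a 5 µM dose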;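 further: 0 = sulfaphenazole-blocked wells and 1 = vehicle-only wells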
PLK1 kinase inh = human PLK1 kinase inhibitors, primary screen, biochemical, TR-FRET; AID 619, 2007; Serine/threonine-protein kinase PLK1 (Homo sapiens), P53350; recombinant PLK1 kinase, TR-FRET peptide phosphorylation; inhibition, % at 10 µM; 97,000 compounds, 0.53% hits;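 active means inhibition of 50% or more in the single-concentration screen; inactive means inhibition below 50%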;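 further: 0% = DMSO max control and 100% = H-89 dihydrochloride min control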
CYP2C19 act = human CYP2C19 activators, primary screen, biochemical, luminescence | Cytochrome P450 2C19 (Homo sapiens), P33261 | recombinant CYP2C19, luciferin-H EGE luminescence; stronger effect = higher value; 0 = fully inhibited enzyme, 1 = untreated enzyme | activation factor at 5 µM | 96,000 tested, under 10 active;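 active means activation factor of at least 2 at 5 µM in the primary screen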;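 further: 0 = wells with 2.5 mM tranylcypromine and 1 = vehicle-only wells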
Starred values were filed as active, the others as inactive; · = no result shown. Rows were chosen to be rich in hits. Some 28% of all compounds tested hit in one or more screens of this group.

SMILES | PLK1 PBD inh | CYP2C19 inh | CYP2C9 inhib | CYP2C9 activ | PLK1 kinase inh | CYP2C19 act
O=C(CN1CCN(Cc2ccccc2F)C1=O)NCCc1ccc(Cl)cc1 | 5.5 | 66.5* | 88.1* | 0.1 | -12.9 | 0.3
Cc1cc2c(=O)n(NC(N)=O)c(C)nc2s1 | 4.6 | 1.9 | 8.8 | 0.9 | 3.7 | 1
Cc1c([N+](=O)[O-])cc(C(=O)Oc2ccc(Br)cc2C(=S)N2CCCCC2)cc1[N+](=O)[O-] | 5.2 | 54.0* | 33.0 | 0.7 | -4.0 | 0.5
O=C(CSc1ccccc1)Nc1cccnc1 | -2.2 | 42.5 | 7.1 | 0.9 | 2.9 | 0.6
O=C(CCCn1c(=O)c2sccc2n(Cc2ccc(F)cc2)c1=O)NCc1ccco1 | -7.3 | 79.9* | 69.0* | 0.3 | -8.9 | 0.2
CCOC(=O)C1CCCN(C(=O)C2CCCN(S(C)(=O)=O)C2)C1 (stereo not given) | -22.7 | -5.7 | -6.9 | 1.1 | -6.8 | 1.1
Cc1ccc2nc(Nc3nc(CSc4nnnn4-c4ccccc4)cc(=O)[nH]3)nc(C)c2c1 | 1.1 | 67.0* | 79.7* | 0.2 | 10.2 | 0.3
Cc1cccc(OCCOc2ccc(/C=N/NC(=O)Cc3nnc(N)s3)cc2)c1 | 10.1 | -4.3 | -0.4 | 1 | -5.6 | 1
O=C(CN1CCC2(CC1)OCCO2)c1c[nH]c2ccccc12 | -16.5 | 81.0* | 3.1 | 1 | -1.9 | 0.2
O=C(c1ccc2c(c1)OCCO2)C1CCN(C(=O)c2ccc(F)c(F)c2)CC1 | -19.2 | 75.3* | 47.0 | 0.5 | 9.3 | 0.2
CCOc1cccc(OCCOc2ccccc2[N+](=O)[O-])c1 | 5.0 | · | · | · | -11.5 | ·
CC(NC(=O)c1cc(-c2ccc3c(c2)OCO3)nc2ccccc12)C(C)(C)C (stereo not given) | -7.8 | 29.5 | 55.8* | 0.4 | -6.7 | 0.7
CCC(=O)Nc1cc(-c2nnc(OC)c3ccccc23)ccc1N1CCOCC1 | -22.4 | 13.7 | 35.6 | 0.6 | -2.4 | 0.9
COc1ccc(S(=O)(=O)N2Cc3ccccc3CC2C(=O)O)cc1OC (stereo not given) | 0.5 | -1.3 | -6.5 | 1.1 | 0.4 | 1
COC(=O)c1cc(NC(=O)C2CC=CCC2C(=O)O)cc(C(=O)OC)c1 (stereo not given) | -35.6 | -4.7 | 38.4 | 0.6 | -3.8 | 1
Cc1cc(C)c2ccc(C)[n+]([O-])c2c1O | -3.2 | 16.0 | -251.5 | 3.5* | -8.2 | 0.8
CC1CCN(c2[nH]c(=S)c(C#N)c3c2CCCC3)CC1 | 2.6 | 22.7 | 44.9 | 0.6 | -10.1 | 0.8
CC(C)Cn1c(N)c(C(=O)COC(=O)c2cc(-c3ccco3)nc3ccccc23)c(=O)n(C)c1=O | 22.8 | -14.7 | 28.9 | 0.7 | 3.5 | 1.1
CCCCC(c1nnnn1CCOC)N1CCN(Cc2ccccc2)CC1 (stereo not given) | -21.2 | · | · | · | -5.5 | ·
CC(C)C(=O)N(Cc1ccc2c(c1)OCO2)Cc1ccccn1 | -14.6 | 76.2* | 16.4 | 0.8 | 5.5 | 0.2
CCOc1ccc(C(=O)NCCC(=O)NCCCC(=O)O)cc1 | 29.5 | 19.7 | 45.3 | 0.5 | 0.6 | 0.8
CN(C)c1ccc(C(=S)NCc2ccco2)cc1 | 21.0 | 88.3* | 37.1 | 0.6 | 0.0 | 0.1
COc1ccc(OC)c(N=c2ssnc2Cl)c1 | -18.4 | 63.7* | 94.3* | 0.1 | -5.7 | 0.4
COc1ccc(C)cc1NC(=O)CN1CCN(c2ccc(F)cc2)CC1 | -8.5 | 77.6* | 11.9 | 0.9 | -10.2 | 0.2
O=S(=O)(Nc1ncccc1O)c1ccc(Cl)cc1 | -28.3 | 86.0* | 17.7 | 0.8 | -1.7 | 0.1
SMILES | PLK1 PBD inh | CYP2C19 inh | CYP2C9 inhib | CYP2C9 activ | PLK1 kinase inh | CYP2C19 act
CCc1ccc(NC(=O)CSc2nnc(CC)c(CC)n2)cc1 | 1.0 | 64.1* | 49.4 | 0.5 | -12.5 | 0.4
CS(=O)(=O)N(CC(=O)NCCSCc1c(F)cccc1Cl)c1ccc2c(c1)OCO2 | -9.9 | 79.0* | 56.7* | 0.4 | -11.1 | 0.2
Brc1ccc(-c2nnc3sc(CN4CCN(c5ccccc5)CC4)cn23)cc1 | · | 1.0 | 3.3 | 1 | · | 1
CSc1cc(/C=N/O)c(SC)s1 | -8.8 | 65.6* | 43.6 | 0.6 | 17.0 | 0.3
Cc1cccc(-n2nnc(C(=O)Nc3ccc(F)cc3)c2N)c1 | -30.9 | -5.9 | -166.0 | 2.7* | -29.8 | 1.1
Cc1ccc2c(n1)sc1c(-c3ccccc3)c(C#N)c(N)nc12 | -17.4 | -10.4 | 12.4 | 0.9 | -2.5 | 1.1
CCCC(c1nnnn1CS(=O)(=O)c1ccc(C)cc1)N1CCN(c2ccccc2)CC1 (stereo not given) | -17.9 | 26.7 | 61.6* | 0.4 | -2.8 | 0.7
COc1ccc(CN(C)C(=O)COC(=O)c2ccc3c(c2)OCO3)cc1OC | -21.1 | 32.1 | 61.0* | 0.4 | -7.6 | 0.7
Cc1ccc2cc(CN(CC3CCCO3)S(=O)(=O)c3cccc4nsnc34)c(=O)[nH]c2c1 (stereo not given) | -7.8 | 57.2* | 99.7* | 0 | -5.1 | 0.4
Cc1ccc2c(C)[nH]c(=O)cc2c1 | 6.8 | 4.3 | 4.2 | 1 | -7.8 | 1
O=C(Nc1ccc2c(c1)CCC2)c1cc(S(=O)(=O)N2CCN(c3ccccc3)CC2)ccc1Cl | -19.7 | 23.6 | 56.3* | 0.4 | -8.8 | 0.8
O/N=C(/CCc1ccccc1)C1(O)CCCCC1 | -2.4 | 80.9* | 59.4* | 0.4 | -5.2 | 0.2
O=c1[nH][nH]cc1C=Nc1ccccc1O | -14.0 | 4.7 | 10.1 | 0.9 | -11.4 | 1
Cn1c(=O)n(C)c2cc([N+](=O)[O-])c(N3CCN(S(=O)(=O)c4ccc(C(C)(C)C)cc4)CC3)cc21 | -22.4 | 29.4 | 62.2* | 0.4 | -7.6 | 0.7
CCCN(CCC)C(=O)c1cc(-c2ccc3c(c2)OCO3)nc2ccccc12 | 4.7 | 97.0* | 100.3* | 0 | -1.8 | 0
CCOC(=O)C1=C(C)NC2=C(C(=O)CCC2)C1c1ccc(N(C)C)cc1 (stereo not given) | 10.1 | 31.4 | 28.7 | 0.7 | -7.9 | 0.7
Cc1noc(C)c1COc1cccc(C(=O)N2CCN(C/C=C/c3ccccc3)CC2)c1 | 1.7 | 89.7* | 87.5* | 0.1 | -8.1 | 0.1
Cc1ccc(C(=O)NCCOC23CC4CC(CC(C4)C2)C3)cc1 | -0.1 | 18.9 | 25.4 | 0.7 | -2.5 | 0.8
CC(=O)Nc1ccc(OCC(O)CN2CCN(S(=O)(=O)c3ccc(NC(C)=O)cc3)CC2)cc1 (stereo not given) | -9.3 | 25.1 | 70.0* | 0.3 | -9.2 | 0.7
Cc1cc(C(=O)CSc2nnnn2C)c(C)n1-c1cccc(F)c1 | -11.0 | 95.0* | 44.9 | 0.6 | -8.1 | 0.1
O=C(CCCN1CCC(c2ccccc2)C1)c1ccc2c(c1)OCCO2 (stereo not given) | 12.7 | 72.2* | 19.2 | 0.8 | -10.2 | 0.3
CCOC(=O)c1ccc(COc2nc3ccccc3nc2-c2ccccc2NC(C)=O)o1 | 3.8 | 26.4 | 29.0 | 0.7 | -8.9 | 0.7
COc1ccc(S(=O)(=O)N(C)CC(=O)NCc2cccnc2)cc1OC | 3.5 | 11.8 | -17.0 | 1.2 | -27.3 | 0.9
